Hits are enriched below; roughly 11% of the tested compounds scored in any of these assays.
3T3 cytotox = cytotoxic compounds in NIH 3T3 cells | NIH 3T3 viability, CellTiter-Glo ATP luminescence, 48-72 h | Potency, µM (highest dose often 96.7 µM), usual class: inhibitors | hit rate 4.3% among 94,000; also: nearly all actives have a fitted effect of over 55% in size
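Mouse fibroblast NIH 3T3 cells, 400 per well, received compound via pintool and were incubated for 48 or 72 hr prior to CellTiter-Glo ATP luminescence measurement.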
HEK293 tox = HEK 293 cell cytotoxicity. HEK 293 viability, ATP luminescence (CellTiter-Glo), 48-72 h. Potency, µM (top dose mostly 115 µM), most hits filed as inhibitors. hit rate 6.6% among 94,000; also: nearly all actives have a fitted effect of over 60% in size
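CellTiter-Glo luminescence (cellular ATP) was read after 48 or 72 hr of compound exposure at 37 degree Celsius. Cells were HEK 293 plated at 250 cells/well.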
Luciferase inh = Photinus pyralis luciferase inhibition; P08659; purified P. pyralis luciferase, luminescence, biochemical; Potency, µM (series often up to 115 µM), usual class: inhibitors; hit rate 2.5% among 76,000; also: nearly all actives have a fitted effect of over 65% in size
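FLuc 10nM, D-luciferin 10uM, ATP 10uM, Mg acetate 10mM, Tris acetate pH 7.5, Tween/BSA; cpd qHTS; enzyme added last; CCD luminescence.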
NPR1 antag = antagonists of human natriuretic peptide receptor Npr1. P16066. HEK293 hNpr1 GloSensor cGMP, ANP-stimulated luminescence. Potency, µM (doses to about 46.3 µM), most hits filed as inhibitors. hit rate 1.6% among 76,000. AID 1347048; calls by dose curve; also: nearly all actives have a fitted effect of over 60% in size
Target sequence (P16066 whole entry, looked up): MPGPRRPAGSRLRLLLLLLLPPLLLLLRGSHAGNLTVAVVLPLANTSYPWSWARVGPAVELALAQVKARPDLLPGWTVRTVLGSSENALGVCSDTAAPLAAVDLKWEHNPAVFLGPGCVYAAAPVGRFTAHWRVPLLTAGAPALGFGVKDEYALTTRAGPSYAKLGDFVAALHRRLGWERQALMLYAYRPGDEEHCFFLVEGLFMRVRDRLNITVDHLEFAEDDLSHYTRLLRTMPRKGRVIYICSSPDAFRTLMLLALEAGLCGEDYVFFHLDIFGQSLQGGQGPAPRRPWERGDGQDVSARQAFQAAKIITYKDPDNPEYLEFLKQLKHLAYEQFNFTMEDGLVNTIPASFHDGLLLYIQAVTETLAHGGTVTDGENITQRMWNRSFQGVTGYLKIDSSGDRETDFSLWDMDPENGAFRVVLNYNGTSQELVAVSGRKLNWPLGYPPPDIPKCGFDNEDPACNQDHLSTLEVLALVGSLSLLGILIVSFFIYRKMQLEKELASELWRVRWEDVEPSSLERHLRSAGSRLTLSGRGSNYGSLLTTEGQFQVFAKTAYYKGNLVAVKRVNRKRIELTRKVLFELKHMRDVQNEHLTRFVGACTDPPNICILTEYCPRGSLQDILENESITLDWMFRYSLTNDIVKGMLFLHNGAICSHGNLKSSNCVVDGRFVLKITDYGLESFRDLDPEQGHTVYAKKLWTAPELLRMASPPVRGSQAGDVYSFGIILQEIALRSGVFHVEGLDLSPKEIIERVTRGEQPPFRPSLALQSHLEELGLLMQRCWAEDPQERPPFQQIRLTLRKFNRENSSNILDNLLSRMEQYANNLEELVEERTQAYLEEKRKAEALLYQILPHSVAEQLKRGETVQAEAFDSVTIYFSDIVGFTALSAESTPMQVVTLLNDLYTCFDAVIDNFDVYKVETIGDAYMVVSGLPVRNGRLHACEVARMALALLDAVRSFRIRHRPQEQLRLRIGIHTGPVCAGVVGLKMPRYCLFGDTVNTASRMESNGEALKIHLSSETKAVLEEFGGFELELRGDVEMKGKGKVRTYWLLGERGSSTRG
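HEK293 cells stably expressing human Npr1 and cGMP GloSensor pGS-40F, loaded 2 h with 2% GloSensor reagent, given compound 30 min at room temperature. Luminescence read before and 20 min after 0.1 nM hNppA.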
Numbers stand for hits; . = inactive; ? = inconclusive; / = no result shown; ! = a repeat was not active. Unless noted, calls follow the shape of the dose curve; as a rule, active = well fitted curve in the direction sought with a large enough effect; inconclusive = small, poorly fitted or top-dose-only effect, or another doubt; inactive = no such curve, though single readings can be large; an effect the other way counts as inactive or inconclusive.

SMILES	3T3 cytotox	HEK293 tox	Luciferase inh	NPR1 antag
COc1ccccc1CNC(=O)c1ccc2c(c1)CC(=O)N2Cc1ccc(F)cc1	?	?	.	.
CCN(CC)Cc1ccc2c(c1)CN(C(=O)COCCOC)CCO2	.	.	/	/
COc1ccc(CNC(=O)C2CCCN(Cc3cccc(-c4cccc(C)c4)c3)C2)cc1 (stereo not given)	28µM	?	/	/
CCc1ccc(NC(=O)Cn2c(-c3cccc(Cl)c3)nc(C)c(CCO)c2=O)cc1	?	28.2µM	.	.
CCCN(C)c1nccnc1OC1CCN(C(=O)C2CCCCC2)C1 (stereo not given)	.	?	?	.
COCC(=O)NC1CCN(c2ccc3nnc(-c4ccccc4)n3n2)C1 (stereo not given)	?	.	/	/
COc1cccc(-c2ccc(C(=O)N3CCC(N[S+](=O)([O-])c4c(C)noc4C)CC3)cc2)c1	?	22µM	/	/
COc1ccc(CNC(=O)C2CCCN2C(=O)c2cccc(-c3cccnc3)c2)cc1 (stereo not given)	?	.	/	/
C=CCNC(=O)c1coc(COc2ccc3c(c2)C(c2cccc(C)c2)N(C(=O)C2CC2)CC3)n1 (stereo not given)	?	35µM	.	.
COC1C(=O)N(c2cccc(F)c2)C12CCN(C(=O)Cc1cccc(F)c1)CC2 (stereo not given)	.	?	/	/
O=C(NCc1ccccc1)c1ccccc1OC1CN(Cc2cccc(C(F)(F)F)c2)C1	12.6µM	25.1µM	/	/
Cc1ccc(N2CCC3(CCCN3Cc3ccc4nsnc4c3)CC2)nn1	.	?	.	.
Cc1ccc(OCc2nc(C3CCCN3C(=O)Nc3ccccc3)no2)cc1 (stereo not given)	?	89µM	/	/
CCN1C(=O)C2CC3(CCN(S(=O)(=O)c4cccc5nsnc45)CC3)CN2C1=O (stereo not given)	.	.	/	/
CCCC(=O)Nc1cc(-c2ccncc2)nn1-c1ccccc1	.	.	/	/
O=c1cc(-c2cccnc2)oc2c(-c3ccccc3Oc3ccccc3)nccc12	?	100µM	.	.
O=C1NC(C(=O)N2CCN(Cc3ccccc3)CC2)CN1Cc1ccccc1 (stereo not given)	.	.	.	.
O=[S+]([O-])(c1ccccc1)N1CCN(c2nccc(Nc3ccccc3Cl)n2)CC1	28µM	?	/	/
Cc1ccc(-c2ccccc2CN2CCN(C(=O)c3ccccc3Cl)CC2)cc1Cl	39.8µM	39.8µM	/	/
COCC[C@]1(O)CCN(Cc2cc(F)ccc2-n2cccn2)C[C@H]1C	.	?	.	.
O=C(Cc1ccsc1)Nc1cnc(-c2ccccc2)nc1	?	?	5.01µM	?
COc1ccc(C(=O)N2CCC(Oc3ccc(-c4noc(C5CC5)n4)cc3)C2)cn1 (stereo not given)	?	35.5µM	/	/
COc1cccc(-c2ccc(C(=O)N3CCC(N[S+](C)(=O)[O-])CC3)cc2)c1	.	?	/	/
COc1ccc(CN2C[C@@H]3C(=O)N(CCN4CCc5ccccc5C4)C(=O)[C@@H]3C2)c(OC)c1	.	?	.	.
COC(=O)c1c(S(=O)(=O)N2CCCCCCC2)sc2c1CCN(C(=O)C1CC=CCC1)C2 (stereo not given)	?	45µM	.	.
SMILES	3T3 cytotox	HEK293 tox	Luciferase inh	NPR1 antag
O=C([C@@H]1CCCN1c1nccc(Nc2ccccc2Cl)n1)N1CCC(c2ccccc2)CC1	35µM	22µM	/	/
CN1CCC2(C1)CN(CC1CC1)c1ccc(C(=O)NC3CCC3)cc12 (stereo not given)	?	?	.	.
CCOc1ccccc1CN1CCC2(CCN(C(=O)N(C)C)CC2)Oc2ccccc21	?	?	.	.
Cc1cccc(NC(=O)N2CCC3(CCNC(=O)CC3)CC2)c1	.	.	/	/
COc1cccc(-c2cccc(C(=O)N3CCN([S+](=O)([O-])c4cccc(C(F)(F)F)c4)CC3)c2)c1	.	?	/	/
Cc1cc(Cl)ccc1-n1nc(C)c([C@@H]2C=C[C@@H](NC(=O)CCCC(=O)O)C2)c1C	.	.	?	.
Cc1ccsc1CN(C)C(=O)C1CCCN(C2CCN(C(=O)C3CC3)CC2)C1 (stereo not given)	.	.	.	.
Cc1noc(C)c1-c1cc2cc(CN(C)C)oc2c(NCC(C)C)n1	50µM	71µM	.	.
CC(=O)Nc1ccc(CN2CCC3(CC2)CC(=O)c2ccc(Cl)cc2O3)cc1	?	50.1µM	.	.
Cc1nnc2ccc(N3CCC(NC(=O)NC(C)C)C3)nn12 (stereo not given)	.	.	/	/
Cc1cc2nc3n(c(=O)c2n1CC(=O)N1CCCc2ccccc21)CCCC3	.	.	.	.
CCCCNC(=O)CC(c1ccc(OC)cc1OC)c1c[nH]c2c(CC)cccc12 (stereo not given)	?	?	.	.
O=C1CC(c2ccccc2)N(Cc2ccncc2)CCCN(S(=O)(=O)c2cccc(F)c2)CCN1 (stereo not given)	?	44.7µM	.	.
Cc1ccccc1N(C)C1CN(Cc2cccs2)C1	?	?	.	.
O=C(NC1CCCCC1)c1ccc2nnc(Cc3ccco3)n2c1	.	.	/	/
Cc1nnc2ccc(N3CCCN(C(=O)c4ccccc4)CC3)nn12	.	.	/	/
COc1ccc(-c2cc(C[C@H]3CNCC[C@H]3CC(=O)N3CCN(c4ccccc4)CC3)no2)cc1	25µM	40µM	.	.
CCc1ccccc1S(=O)(=O)N1CCCC(Cn2c(C3CC3)nc3cccnc32)C1 (stereo not given)	?	39.8µM	.	.
O=C(Nc1ccccc1)NC1CCN(Cc2cccc(-c3cccs3)c2)CC1	14.1µM	20µM!	/	/
O=[S+]([O-])(NCC1CN(Cc2ccc(O)cc2)CC12CN(c1ccccc1)C2)c1ccccc1 (stereo not given)	18µM	?	.	.
Cc1ccc(-c2cc(N3CCC(CNC(=O)c4n[nH]c5c4CCCC5)CC3)n[nH]2)cc1	28.2µM	?	?	?
CCC(=O)N1CCc2c(C(=O)NCc3cccnc3)cccc21	.	.	.	.
Cn1ccnc1-c1cn(CC2(c3ccccc3F)CCCC2)nn1	?	?	.	.
O=C(Cc1ccccc1)N1C[C@@H](CO)[C@@H]2Oc3ccc(Cl)cc3[C@@H]21	?	79µM	/	/
CC1(CCCCc2ccccc2)COc2ccc(C(=O)NCCN3CCOCC3)cc2N1 (stereo not given)	79µM	89µM	.	.
COc1ccccc1CN1CCN(C(=O)c2ccc3c(c2)C(O)CCCCCN3C)CC1 (stereo not given)	?	50µM	.	.
O=C(Nc1ccccc1)N1CCN(c2nccc(Nc3ccccc3Cl)n2)CC1	?	50µM	/	/
C=CCN1CCN(C(=O)CCC[C@@H]2[C@H]3CCCN4CCC[C@@H](CN2Cc2cccnc2)[C@@H]34)CC1	.	.	.	.
Cc1ccc([S+](=O)([O-])NC[C@@H]2CC[C@H]3C[C@@H]2C3(C)C)cc1	?	?	.	?
C#CCNC(=O)c1nc(-c2cccc(C(F)(F)F)c2)c2ccccn12	?	50µM	.	.

Screening data deposited in PubChem BioAssay by National Center for Advancing Translational Sciences (NCATS).
